In PubChem BioAssay (Tox21):
Results filed as inconclusive are left out. Where a call stands in place of a potency, no number is given. The source holds several records for some structures; these can differ, active in one and inactive in another. Active and inactive are the calls of the source. Unless noted, the call rests on the fitted dose curve; in most records, active means well fitted curve in the direction sought with a large enough effect in the repeat runs; inconclusive means weak or mixed curves; inactive means no such curve, though single readings can be large; an effect the other way counts as inactive or inconclusive.

Tests used:
[1] = qHTS assay to identify small molecule agonists of the estrogen receptor beta (ER-beta) signaling pathway - cell viability counter screen (AID 1259380); further: nearly all actives have a fitted effect of over 30% in size; further: potency means the concentration at half of the fitted maximal effect
Method in brief: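 ER-beta-UAS-bla HEK293T cells in medium with 2% charcoal-stripped FBS were preincubated 6 hr at 37C, dosed with compound in DMSO for 16 hr, then after the bla read, CellTiter-Glo was added for 30 min at room temperature; luminescence recorded.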

[2] = qHTS assay to identify small molecule antagonists of the estrogen receptor beta (ER-beta) signaling pathway - cell viability counter screen (AID 1259382);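 further: HEK293T cells carrying ER-beta-UAS-bla reporter stimulated with estradiol; series mostly up to about 92 µM; nearly all actives have a fitted effect of over 55% in size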
Method in brief: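 ER-beta-UAS-bla HEK293T cells (2,000/well, 2% charcoal-stripped FBS) were pre-incubated 6 hr at 37C, then given compound plus 1nM final 17-beta-estradiol for 16 hr. Viability was read in the same wells by CellTiter-Glo luminescence after 30 min at room temperature.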

[3] = qHTS assay to identify small molecule agonists of the estrogen receptor alpha (ER-alpha) signaling pathway in the presence of an antagonist - cell viability counter screen (AID 1259386);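 further: series mostly up to about 92 µM; cells exposed to compounds for 22 h at 37 °C before the viability read; nearly all actives have a fitted effect of over 30% in size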
Method in brief: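 VM7Luc4E2 cells (endogenous full-length ER-alpha, 4×ERE-luciferase) were held 5 days in phenol red-free medium with 10% charcoal-stripped FBS, plated, then given 10.0nM ICI-182,780 and compounds at 15 concentrations for 22hr at 37C; viability read by CellTiter-Fluor fluorescence.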

[4] = target: Progesterone receptor (Homo sapiens) (UniProt P06401); test: qHTS assay to identify small molecule agonists of the progesterone receptor (PR) signaling pathway (AID 1346784; calls by dose curve; further: nearly all actives have a fitted effect of over 30% in size)
Method in brief: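 Fluorescence from LiveBLAzer B/G FRET substrate cleavage (2 hr, RT) reported PR activation in PR-UAS-bla HEK 293T cells treated 16 hr at 37C/5% CO2 with compounds; medium contained 2% charcoal-stripped FBS.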

[5] = target: Progesterone receptor (Homo sapiens) (UniProt P06401); test: qHTS assay to identify small molecule antagonists of the progesterone receptor (PR) signaling pathway (AID 1346795; active means well fitted inhibition curve with a large enough effect in the signal ratio in the repeat runs, not every such curve was filed as active; the % refers to the signal ratio)
Method in brief: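 Fluorescence intensity measured 2 hr after adding beta-lactamase FRET substrate to PR-UAS-bla HEK293T cells that had been co-treated 16 hr with compound and 1 nM R5020 (final concentration) in 2% charcoal-stripped FBS.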

[6] = qHTS assay to identify small molecule antagonists of the progesterone receptor (PR) signaling pathway - cell viability counter screen (AID 1346798); further: series mostly up to about 92 µM; nearly all actives have a fitted effect of over 50% in size
Method in brief: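 CellTiter-Glo luminescence; PR-UAS-bla HEK293T, 3,000 cells/well; compound + R5020, 16 hr, 37C/5% CO2; 30 min RT before read.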

[7] = qHTS assay to identify small molecule agonists of the progesterone receptor (PR) signaling pathway - cell viability counter screen (AID 1346799; calls by dose curve; further: nearly all actives have a fitted effect of over 45% in size; further: potency means the concentration at half of the fitted maximal effect)
Method in brief: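 In parallel with the beta-lactamase readout, cytotoxicity toward PR-UAS-bla HEK293T cells was measured by CellTiter-Glo luminescence following 16 hr compound incubation in 2% charcoal-stripped FBS medium.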

[8] = qHTS assay to identify small molecule antagonists of the TGF-beta/Smad signaling pathway - cell viability counter screen (AID 1346824); further: nearly all actives have a fitted effect of over 50% in size
Method in brief: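 SBE-bla HEK 293T cells, incubated overnight, then compound plus 0.25 ng/mL TGF-beta1 (stock added) for 5 hr at 37 C. Viability was read in the same wells by CellTiter-Glo luminescence after 30 min at room temperature.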

[9] = qHTS assay to identify small molecule agonists of the TGF-beta/Smad signaling pathway - cell viability counter screen (AID 1346829); further: nearly all actives have a fitted effect of over 45% in size; further: potency means the concentration at half of the fitted maximal effect
Method in brief: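 In parallel with the Smad reporter read, viability of HEK 293T cells stably carrying SBE-bla is quantified by ATP luminescence following 5 hr compound treatment.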

[10] = qHTS assay to identify small molecule agonists of the TGF-beta/Smad signaling pathway (AID 1346859; active means well fitted activation curve with a large enough effect in the signal ratio in the repeat runs, not every such curve was filed as active; the % refers to the signal ratio; further: series mostly up to about 77 µM)
Method in brief: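 After overnight seeding, SBE-bla HEK 293T cells are dosed with compounds in DMSO and kept 5 hr at 37 C, 5% CO2. LiveBLAzer-type FRET substrate is then applied for 2 hr at room temperature.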

[11] = Human pregnane X receptor (PXR) small molecule agonists, qHTS cell viability counter screen (AID 1346977); further: nearly all actives have a fitted effect of over 50% in size
Method in brief: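 Viability counter screen: CellTiter-Fluor signal in PXR-Luc HepG2 cells, 24hr compound exposure, 37C, 5% CO2.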

[12] = Caspase-3/7 induction in HepG2 cells by small molecules, qHTS assay (AID 1346978); further: nearly all actives have a fitted effect of over 15% in size
Method in brief: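 Wild-type HepG2 cells, 2,000/well, settled 5 hr at 37 C and 5% CO2, then compound-treated for 17 hr; caspase-3/7 activity read by luminescent Caspase-Glo 3/7 after 30 min at room temperature.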

[13] = Caspase-3/7 induction in CHO-K1 cells by small molecules, qHTS cell viability counter screen (AID 1346979); further: nearly all actives have a fitted effect of over 35% in size; further: potency means the concentration at half of the fitted maximal effect
Method in brief: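 Viability readout by fluorescence (CellTiter-Fluor) on wild-type CHO-K1 cells exposed for 16hr at 37C and 5% CO2 to compounds delivered in DMSO; reagent incubated 1hr before reading.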

[14] = Caspase-3/7 induction in CHO-K1 cells by small molecules, qHTS assay (AID 1346980); further: nearly all actives have a fitted effect of over 15% in size
Method in brief: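 Wild-type CHO-K1 cells exposed to compounds for 17hr at 37 C, 5% CO2. Caspase-3/7 activity then measured by Caspase-Glo 3/7 luminescence after 30min at room temperature.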

[15] = qHTS assay to identify small molecule agonists or antagonists of the thyroid stimulating hormone receptor (TSHR) signaling pathway - wild type cell line counter screen (AID 1259384; calls by dose curve)
Method in brief: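 Wild-type Hek293 cells, 800/well, 18 h at 37C, then compound with Ro20-1724 for 30 min RT. cAMP by HTRF (cAMP-d2/anti-cAMP cryptate), 1 h RT, fluorescence read. 15 concentrations, triplicates.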

[16] = target: Thyrotropin-releasing hormone receptor (Homo sapiens) (UniProt P34981); test: qHTS assay to identify small molecule antagonists of the thyrotropin-releasing hormone receptor (TRHR) signaling pathway (AID 1346877; active means well fitted inhibition curve with a large enough effect in the repeat runs, not every such curve was filed as active; further: series mostly up to about 51 µM)
Method in brief: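 TRHR-expressing HEK293 cells were seeded, cultured 18 h at 37 °C, then loaded with calcium dye for 2 h. Compounds were pre-incubated 5 min at room temperature before 1 nM TRH (final) was added, and kinetic fluorescence was recorded for 3 min.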

[17] = target: Thyrotropin-releasing hormone receptor (Homo sapiens) (UniProt P34981); test: qHTS assay to identify small molecule agonists of the thyrotropin-releasing hormone receptor (TRHR) signaling pathway (AID 1346891; calls by dose curve; further: series mostly up to about 58 µM)
Method in brief: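 Compounds were tested as agonists at 15 concentrations, in triplicate, on TRHR-Hek293 cells; calcium-sensitive dye fluorescence was recorded for 3 min following addition.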

[18] = target: Thyrotropin receptor (Homo sapiens) (UniProt P16473); test: qHTS assay to identify small molecule antagonists of the thyroid stimulating hormone receptor (TSHR) signaling pathway (AID 1259385; calls by dose curve; further: nearly all actives have a fitted effect of over 20% in size)
Method in brief: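 TSHR-HEK293 cells (800/well) plated 18 h, then compounds with Ro20-1724 and TSH at 1.5 ng/mL final, 30 min at room temperature. cAMP quantified by HTRF (cAMP-d2/anti-cAMP-cryptate, 1 h); 15 concentrations in triplicate.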

Sequence of Progesterone receptor (Homo sapiens) (P06401 whole entry, looked up): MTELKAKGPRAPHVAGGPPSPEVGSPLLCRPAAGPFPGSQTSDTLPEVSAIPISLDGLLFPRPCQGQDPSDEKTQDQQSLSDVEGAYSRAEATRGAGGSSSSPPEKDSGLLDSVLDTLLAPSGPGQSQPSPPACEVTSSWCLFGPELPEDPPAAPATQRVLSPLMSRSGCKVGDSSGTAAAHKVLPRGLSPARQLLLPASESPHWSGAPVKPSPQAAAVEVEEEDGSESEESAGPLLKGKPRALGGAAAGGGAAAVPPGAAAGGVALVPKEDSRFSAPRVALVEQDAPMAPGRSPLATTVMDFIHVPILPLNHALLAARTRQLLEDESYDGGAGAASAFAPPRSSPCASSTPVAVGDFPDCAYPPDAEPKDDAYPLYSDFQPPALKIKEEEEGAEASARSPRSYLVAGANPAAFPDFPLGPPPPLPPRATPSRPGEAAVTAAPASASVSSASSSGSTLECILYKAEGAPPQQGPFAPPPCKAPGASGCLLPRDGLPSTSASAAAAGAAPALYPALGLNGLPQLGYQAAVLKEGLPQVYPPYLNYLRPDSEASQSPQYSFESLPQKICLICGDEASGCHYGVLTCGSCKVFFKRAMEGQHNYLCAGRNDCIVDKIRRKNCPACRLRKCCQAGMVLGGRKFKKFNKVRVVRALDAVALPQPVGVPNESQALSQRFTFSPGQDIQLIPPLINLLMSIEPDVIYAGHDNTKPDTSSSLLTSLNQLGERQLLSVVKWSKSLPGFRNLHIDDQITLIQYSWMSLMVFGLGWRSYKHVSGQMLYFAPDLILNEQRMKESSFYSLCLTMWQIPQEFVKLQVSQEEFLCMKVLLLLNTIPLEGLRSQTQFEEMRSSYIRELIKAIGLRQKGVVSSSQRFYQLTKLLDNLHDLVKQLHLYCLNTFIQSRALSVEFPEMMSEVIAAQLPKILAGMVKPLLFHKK
Sequence of Thyrotropin receptor (Homo sapiens) (P16473 whole entry, looked up): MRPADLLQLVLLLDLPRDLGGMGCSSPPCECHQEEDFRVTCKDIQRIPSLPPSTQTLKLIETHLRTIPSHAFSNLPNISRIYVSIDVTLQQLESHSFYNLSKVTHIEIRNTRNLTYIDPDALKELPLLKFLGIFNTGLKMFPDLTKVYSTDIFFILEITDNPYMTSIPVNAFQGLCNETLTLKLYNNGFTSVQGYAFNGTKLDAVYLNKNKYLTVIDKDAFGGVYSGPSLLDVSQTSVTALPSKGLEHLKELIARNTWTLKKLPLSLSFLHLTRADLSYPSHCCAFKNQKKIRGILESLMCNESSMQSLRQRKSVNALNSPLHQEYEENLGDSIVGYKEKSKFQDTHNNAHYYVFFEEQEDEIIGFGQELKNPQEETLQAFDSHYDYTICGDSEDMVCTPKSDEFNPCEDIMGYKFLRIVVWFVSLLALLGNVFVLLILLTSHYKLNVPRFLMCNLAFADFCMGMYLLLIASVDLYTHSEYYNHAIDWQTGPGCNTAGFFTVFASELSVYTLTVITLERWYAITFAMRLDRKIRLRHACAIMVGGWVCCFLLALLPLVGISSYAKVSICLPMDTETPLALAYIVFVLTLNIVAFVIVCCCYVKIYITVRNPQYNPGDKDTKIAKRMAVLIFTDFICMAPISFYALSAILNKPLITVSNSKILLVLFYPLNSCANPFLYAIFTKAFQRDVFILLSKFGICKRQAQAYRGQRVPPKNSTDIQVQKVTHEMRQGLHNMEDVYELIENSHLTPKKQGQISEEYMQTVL
Sequence of Thyrotropin-releasing hormone receptor (Homo sapiens) (P34981 whole entry, looked up): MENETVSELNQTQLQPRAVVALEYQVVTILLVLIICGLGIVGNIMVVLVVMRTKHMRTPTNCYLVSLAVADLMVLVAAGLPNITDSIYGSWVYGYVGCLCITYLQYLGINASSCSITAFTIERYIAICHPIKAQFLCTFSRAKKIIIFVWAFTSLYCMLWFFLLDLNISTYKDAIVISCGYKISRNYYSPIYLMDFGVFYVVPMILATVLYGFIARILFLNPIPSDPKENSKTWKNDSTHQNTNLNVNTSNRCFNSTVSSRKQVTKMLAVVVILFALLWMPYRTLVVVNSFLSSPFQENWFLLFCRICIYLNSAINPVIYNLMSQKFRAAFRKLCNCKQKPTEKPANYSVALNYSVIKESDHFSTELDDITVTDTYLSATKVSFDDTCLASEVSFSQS

Compound	Potency [1]	Potency [2]	Potency [3]	Potency [4]	Potency [5]	Potency [6]	Potency [7]	Potency [8]	Potency [9]	outcome [10]	Potency [11]	Potency [12]	Potency [13]	outcome [14]	outcome [15]	Potency [16]	outcome [17]	Potency [18]
ON=C1CCCCC1	inactive	inactive	inactive	inactive	inactive	inactive	inactive	inactive	inactive	inactive	inactive	inactive	inactive	inactive				
CCCCCCCCCCCCCCCO	inactive	inactive	inactive	inactive	inactive	inactive	inactive		24.8 µM (active) and inactive	inactive	inactive	inactive	24.5 µM (active) and inactive	inactive	inactive			
CSCCC=O	inactive	inactive	inactive	inactive	inactive	inactive	inactive	inactive	inactive	inactive	inactive	inactive	inactive	inactive		inactive	inactive	
O=C1CCC(N2C(=O)c3ccccc3C2=O)C(=O)N1 (stereo unspecified)	inactive	inactive	inactive	inactive	inactive	inactive	inactive	inactive	inactive	inactive	inactive	inactive		inactive		inactive	inactive	inactive
CC1CCC2CC1C2(C)C (stereo unspecified)	inactive	inactive	inactive	inactive	inactive	inactive	inactive	inactive	inactive	inactive	inactive	inactive		inactive	inactive	inactive	inactive	
C#C[C@]1(O)CC[C@H]2[C@@H]3CCC4=CC(=O)CC[C@@H]4[C@H]3CC[C@@]21C	48.6 µM (active)	inactive	inactive			inactive	inactive	inactive	inactive	inactive	inactive	inactive	61.1 µM (active)	inactive				inactive
CN(C)CCOCCN(C)C	inactive	inactive	inactive	inactive	inactive	inactive	inactive	inactive	inactive	inactive	inactive	inactive	inactive	inactive	inactive			inactive
O=C(CC(C(=O)OC1CCCCC1)S(=O)(=O)O)OC1CCCCC1 (stereo unspecified)	inactive	inactive	inactive	inactive	inactive	inactive	inactive	inactive	inactive	inactive	inactive	inactive		inactive	inactive			inactive
O=C(Oc1ccccc1)c1ccccc1	inactive	inactive	inactive	inactive	inactive	inactive	inactive	inactive	inactive	inactive	inactive	inactive	inactive	inactive		inactive	inactive	
CCCCCCCCC/C=C/CC1CC(=O)OC1=O (stereo unspecified)		inactive	inactive	inactive	inactive	inactive	inactive	inactive	inactive	inactive	inactive	inactive	inactive	inactive				
CC(C)CC(=O)CC(C)C	inactive	inactive	inactive	inactive	inactive	inactive	inactive	inactive	inactive	inactive	inactive	inactive	inactive	inactive				
C=CCNC(N)=S	inactive	inactive	inactive	inactive	inactive	inactive	21.2 µM (active) and inactive	inactive	inactive	inactive	inactive	inactive	inactive	inactive		inactive	inactive	inactive
Cc1ccc(S(N)(=O)=O)cc1	inactive	inactive	inactive	inactive	inactive	inactive	inactive	inactive	inactive	inactive	inactive	inactive	inactive	inactive		inactive	inactive	
